Laboratory results as given in PubChem BioAssay (NCI).
This is part of a sample that, as a whole, favours compounds with a hit. Of some 79,000 tested, about 15% had one in any assay. Unmarked numbers belong to inactive results. The source made the active and inactive calls. Rule as the data show it: active = growth inhibition above about 70%; inactive = the rest.

Assay: NCI Yeast Anticancer Drug Screen. Data for the rad52 strain (AID 147);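 also: 0% = growth of vehicle-treated control cultures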
Conditions: S. cerevisiae rad52 mutant growth inhibition, hits give high values
Method: Growth inhibition of yeast strains with defined genetic alterations is measured as a screen for potential anti-cancer activity. Selected strains with alterations in DNA damage repair or cell cycle control were exposed to compounds and growth inhibition was measured relative to vehicle treated controls. The strain used in this assay is rad52

SMILES | growth inhibition (at 1.2 µM) [%] | growth inhibition (at 3.7 µM) [%] | growth inhibition (at 11.0 µM) [%] | growth inhibition (at 33.0 µM) | growth inhibition (at 100.0 µM)
CCn1ncc(N=O)c1N | 0 | 3 | 9 | 29% | 58%
O=Nn1c2ccccc2c2cc([N+](=O)[O-])ccc21 | -6 | 11 | 51 | 88% (active) | 95% (active)
CC1(C)C(C=O)=CCC1CC(N)=O (stereo not given) | -1 | -1 | 0 | 7% | 80% (active)
CN(C)Cc1cccc(CN(C)C)[c]1[Sn]([Br])([c]1ccccc1)[c]1ccccc1 | 28 | 45 | 57 | 74% (active) | 97% (active)
CC(=O)[C@]1(O)Cc2c(O)c3c(c(O)c2[C@@H](OC2CC(N)C(O)C(C)O2)C1)C(=O)c1c(OCc2ccccc2)cccc1C3=O (stereo not given in full) | 21 | 40 | 59 | 79% (active) | 94% (active)
CCCCOC(=O)CSSCC(=O)OCCCC | -20 | -9 | 28 | 83% (active) | 97% (active)
O=S1(=O)c2ccccc2N=C(c2ccccc2Cl)CC1c1ccc(F)cc1 (stereo not given) | 21 | 24 | 28 | 35% | 34%
COCCCN(Cc1cc(OC)c(OC)c(OC)c1)C(=S)Nc1cccc(Cl)c1 | 20 | 12 | 7 | 23% | 46%
